This passage reports binding signal results from publication PMC7862700, “An all-to-all approach to the identification of sequence-specific readers for epigenetic DNA modifications on cytosine”.

Common to all, as to test: DAPPL (digital affinity profiling via proximity ligation, sequencing); 10 mM Tris-HCl pH 7.5, 50 mM NaCl, 1 mM DTT, 4% glycerol, room temperature, 30 min; GST-TFs on glutathione beads, 16-mer random dsDNA library, 0.1% formaldehyde crosslink after washing; high values mean tight binding
One experiment addresses T1, FEV (Homo sapiens, UniProt Q99581 1-238).
T1 sequence: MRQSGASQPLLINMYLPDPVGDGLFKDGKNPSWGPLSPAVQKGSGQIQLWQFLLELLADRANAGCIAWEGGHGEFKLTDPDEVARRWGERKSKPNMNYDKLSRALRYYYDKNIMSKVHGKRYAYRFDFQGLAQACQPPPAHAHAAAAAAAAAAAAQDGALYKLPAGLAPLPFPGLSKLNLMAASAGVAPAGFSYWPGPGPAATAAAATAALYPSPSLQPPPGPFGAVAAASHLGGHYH
Particulars: protein: recombinant; tags: N-terminal GST; dsDNA, one strand shown. In outline: (§1)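 Binding signal is each hexamer's read frequency for a factor divided by its frequency in the tag-only sample. The factors were GST-fused human transcription factors from yeast, captured on glutathione beads, DNA-barcoded and pooled with that sample. Pools were incubated with 200 nmole of a random double-stranded 16-mer DNA library in Tris/NaCl/DTT/glycerol buffer at room temperature for 30 min, then washed, crosslinked with 0.1% formaldehyde, proximity-ligated with BsaI/T4 ligase (1 h, 37 °C), PCR-amplified and sequenced on an Illumina NextSeq500.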

A further experiment has as its target ETV5 (Homo sapiens, UniProt P41161 1-510). Particulars: protein: recombinant; tags: N-terminal GST; dsDNA, one strand shown. In outline:
as §1

The next experiment concerns the target HSF1 (Homo sapiens, UniProt Q00613 1-529). Particulars: protein: recombinant; tags: N-terminal GST; chain copies: 3; dsDNA, one strand shown. In outline:
as §1

The next experiment addresses T2, SPIC (Homo sapiens, UniProt Q8N5J4 1-248).
T2 sequence: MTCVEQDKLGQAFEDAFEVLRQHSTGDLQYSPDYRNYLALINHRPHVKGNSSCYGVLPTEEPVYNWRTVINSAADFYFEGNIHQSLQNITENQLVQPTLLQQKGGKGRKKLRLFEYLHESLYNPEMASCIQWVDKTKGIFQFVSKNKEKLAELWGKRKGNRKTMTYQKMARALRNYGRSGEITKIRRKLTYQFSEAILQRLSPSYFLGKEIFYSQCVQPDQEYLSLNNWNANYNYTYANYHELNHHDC
The conditions noted are these: protein: recombinant; tags: N-terminal GST; dsDNA, one strand shown. In outline: as §1

The next experiment deals with ELF4 (Homo sapiens, UniProt Q99607 1-663). Particulars: protein: recombinant; tags: N-terminal GST; dsDNA, one strand shown. In outline: as §1
Chain of ELF4 (Q99607 whole entry): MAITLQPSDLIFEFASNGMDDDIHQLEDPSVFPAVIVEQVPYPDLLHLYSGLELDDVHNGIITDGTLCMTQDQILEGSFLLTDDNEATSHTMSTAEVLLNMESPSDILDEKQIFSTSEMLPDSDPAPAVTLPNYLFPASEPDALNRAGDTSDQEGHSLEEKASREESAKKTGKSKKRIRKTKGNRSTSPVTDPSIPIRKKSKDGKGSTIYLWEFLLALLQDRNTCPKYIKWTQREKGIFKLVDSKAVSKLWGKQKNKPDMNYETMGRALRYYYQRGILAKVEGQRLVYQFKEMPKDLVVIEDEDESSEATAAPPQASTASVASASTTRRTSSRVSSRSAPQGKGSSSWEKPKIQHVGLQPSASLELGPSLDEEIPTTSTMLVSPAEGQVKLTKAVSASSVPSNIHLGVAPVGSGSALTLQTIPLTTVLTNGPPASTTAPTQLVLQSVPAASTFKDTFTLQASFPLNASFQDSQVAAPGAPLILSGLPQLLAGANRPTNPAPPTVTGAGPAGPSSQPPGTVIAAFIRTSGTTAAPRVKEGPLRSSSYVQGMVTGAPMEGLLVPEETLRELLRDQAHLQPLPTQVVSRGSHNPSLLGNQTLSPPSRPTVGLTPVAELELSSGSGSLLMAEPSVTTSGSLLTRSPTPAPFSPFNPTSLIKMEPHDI
A further experiment concerns the target T3, ELK4 (Homo sapiens, UniProt P28324-2 1-405).
T3 sequence: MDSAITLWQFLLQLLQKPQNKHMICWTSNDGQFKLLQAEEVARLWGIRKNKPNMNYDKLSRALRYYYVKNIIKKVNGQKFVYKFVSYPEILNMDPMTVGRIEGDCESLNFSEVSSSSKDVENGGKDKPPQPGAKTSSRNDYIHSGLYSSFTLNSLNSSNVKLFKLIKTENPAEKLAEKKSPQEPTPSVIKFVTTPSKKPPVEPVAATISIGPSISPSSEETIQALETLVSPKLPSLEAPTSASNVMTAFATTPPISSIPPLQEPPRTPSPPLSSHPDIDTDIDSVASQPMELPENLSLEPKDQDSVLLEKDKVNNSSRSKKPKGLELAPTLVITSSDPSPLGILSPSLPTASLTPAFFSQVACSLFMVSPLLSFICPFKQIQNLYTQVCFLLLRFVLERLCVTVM
Particulars: protein: recombinant; tags: N-terminal GST; dsDNA, one strand shown. In outline: as §1

A further experiment has as its target T4, ETV2 (Homo sapiens, UniProt O00321 1-342).
T4 sequence: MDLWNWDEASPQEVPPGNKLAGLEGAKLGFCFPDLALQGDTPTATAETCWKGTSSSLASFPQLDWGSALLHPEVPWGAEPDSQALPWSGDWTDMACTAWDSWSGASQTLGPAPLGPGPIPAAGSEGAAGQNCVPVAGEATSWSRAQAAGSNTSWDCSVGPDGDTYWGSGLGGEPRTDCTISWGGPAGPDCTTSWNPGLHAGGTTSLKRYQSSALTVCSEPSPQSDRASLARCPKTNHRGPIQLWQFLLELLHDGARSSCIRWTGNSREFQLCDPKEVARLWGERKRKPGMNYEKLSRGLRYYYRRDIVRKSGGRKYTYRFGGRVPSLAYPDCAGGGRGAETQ
The conditions noted are these: protein: recombinant; tags: N-terminal GST; dsDNA, one strand shown. In short, it runs like this:
as §1

The target of the next experiment is T5, ELF3 (Homo sapiens, UniProt P78545 1-371).
T5 sequence: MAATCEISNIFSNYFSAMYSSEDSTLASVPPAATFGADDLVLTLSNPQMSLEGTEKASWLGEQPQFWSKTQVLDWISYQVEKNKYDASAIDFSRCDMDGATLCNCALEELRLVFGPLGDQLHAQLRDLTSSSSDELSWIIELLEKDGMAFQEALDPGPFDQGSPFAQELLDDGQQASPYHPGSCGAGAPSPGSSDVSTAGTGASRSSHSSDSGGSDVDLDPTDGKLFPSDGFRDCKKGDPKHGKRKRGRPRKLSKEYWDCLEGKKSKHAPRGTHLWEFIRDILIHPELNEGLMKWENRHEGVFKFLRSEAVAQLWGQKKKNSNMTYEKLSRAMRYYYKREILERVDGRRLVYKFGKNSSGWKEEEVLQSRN
Particulars: protein: recombinant; tags: N-terminal GST; dsDNA, one strand shown. In short, it runs like this:
as §1

Another experiment deals with CRX (Homo sapiens, UniProt O43186 1-299). Particulars: protein: recombinant; tags: N-terminal GST; dsDNA, one strand shown. In short, it runs like this: as §1
Chain of CRX (O43186 whole entry): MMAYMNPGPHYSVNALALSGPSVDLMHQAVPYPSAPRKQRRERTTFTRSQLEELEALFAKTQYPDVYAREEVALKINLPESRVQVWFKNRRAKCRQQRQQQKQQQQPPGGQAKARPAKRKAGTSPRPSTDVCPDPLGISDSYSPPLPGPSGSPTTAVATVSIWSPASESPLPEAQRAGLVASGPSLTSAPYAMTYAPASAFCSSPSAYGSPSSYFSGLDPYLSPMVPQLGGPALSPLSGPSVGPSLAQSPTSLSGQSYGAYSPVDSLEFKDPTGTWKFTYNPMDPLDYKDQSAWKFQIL
A further experiment addresses ETV1 (Homo sapiens, UniProt P50549 1-477). Particulars: protein: recombinant; tags: N-terminal GST; dsDNA, one strand shown. In short, it runs like this: as §1
A further experiment addresses T6, ERF (Homo sapiens, UniProt P50548 1-548).
T6 sequence: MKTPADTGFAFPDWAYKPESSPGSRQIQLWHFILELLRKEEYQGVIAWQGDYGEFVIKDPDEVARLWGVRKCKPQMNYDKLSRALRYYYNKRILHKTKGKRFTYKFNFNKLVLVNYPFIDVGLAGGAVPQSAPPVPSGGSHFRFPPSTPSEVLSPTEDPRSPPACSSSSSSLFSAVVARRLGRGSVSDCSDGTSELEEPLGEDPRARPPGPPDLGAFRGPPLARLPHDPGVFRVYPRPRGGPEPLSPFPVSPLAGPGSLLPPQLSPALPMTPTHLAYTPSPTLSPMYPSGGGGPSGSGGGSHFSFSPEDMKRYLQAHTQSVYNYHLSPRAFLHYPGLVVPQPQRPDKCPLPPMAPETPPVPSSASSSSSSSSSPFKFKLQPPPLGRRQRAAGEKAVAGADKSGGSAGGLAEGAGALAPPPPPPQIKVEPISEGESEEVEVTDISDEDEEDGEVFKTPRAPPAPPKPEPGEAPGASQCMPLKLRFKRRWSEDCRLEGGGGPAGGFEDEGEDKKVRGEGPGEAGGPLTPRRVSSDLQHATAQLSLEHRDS
The conditions noted are these: protein: recombinant; tags: N-terminal GST; dsDNA, one strand shown. In short, it runs like this:
as §1

The next experiment concerns the target T7, ETV3L (Homo sapiens, UniProt Q6ZN32 1-361).
T7 sequence: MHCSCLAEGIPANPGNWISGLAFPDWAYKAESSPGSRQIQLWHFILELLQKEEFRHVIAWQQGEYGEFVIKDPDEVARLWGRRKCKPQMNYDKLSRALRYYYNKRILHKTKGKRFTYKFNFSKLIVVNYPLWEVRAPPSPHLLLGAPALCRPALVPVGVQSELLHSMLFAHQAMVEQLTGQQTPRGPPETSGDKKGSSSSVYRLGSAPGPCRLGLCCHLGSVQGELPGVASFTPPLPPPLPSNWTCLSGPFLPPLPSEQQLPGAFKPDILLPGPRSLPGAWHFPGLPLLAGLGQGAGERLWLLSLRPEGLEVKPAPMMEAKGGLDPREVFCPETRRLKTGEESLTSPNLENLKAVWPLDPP
Particulars: protein: recombinant; tags: N-terminal GST; dsDNA, one strand shown. In short, it runs like this:
as §1

The next experiment concerns the target T8, ETS2 (Homo sapiens, UniProt P15036 1-469).
T8 sequence: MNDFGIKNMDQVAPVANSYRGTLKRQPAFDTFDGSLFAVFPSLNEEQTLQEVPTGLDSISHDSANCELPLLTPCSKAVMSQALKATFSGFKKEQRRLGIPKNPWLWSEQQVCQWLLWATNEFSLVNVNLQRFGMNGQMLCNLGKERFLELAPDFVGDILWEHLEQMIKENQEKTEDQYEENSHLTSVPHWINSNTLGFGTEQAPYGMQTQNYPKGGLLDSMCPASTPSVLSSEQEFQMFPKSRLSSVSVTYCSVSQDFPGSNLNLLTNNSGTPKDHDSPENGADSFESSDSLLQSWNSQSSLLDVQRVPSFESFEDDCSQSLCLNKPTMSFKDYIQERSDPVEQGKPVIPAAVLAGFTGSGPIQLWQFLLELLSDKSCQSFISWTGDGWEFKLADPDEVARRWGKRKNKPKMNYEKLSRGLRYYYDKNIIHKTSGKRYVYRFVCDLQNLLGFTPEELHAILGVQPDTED
Particulars: protein: recombinant; tags: N-terminal GST; dsDNA, one strand shown. In short, it runs like this: as §1

The target of a further experiment is T9, SPDEF (Homo sapiens, UniProt O95238 1-335).
T9 sequence: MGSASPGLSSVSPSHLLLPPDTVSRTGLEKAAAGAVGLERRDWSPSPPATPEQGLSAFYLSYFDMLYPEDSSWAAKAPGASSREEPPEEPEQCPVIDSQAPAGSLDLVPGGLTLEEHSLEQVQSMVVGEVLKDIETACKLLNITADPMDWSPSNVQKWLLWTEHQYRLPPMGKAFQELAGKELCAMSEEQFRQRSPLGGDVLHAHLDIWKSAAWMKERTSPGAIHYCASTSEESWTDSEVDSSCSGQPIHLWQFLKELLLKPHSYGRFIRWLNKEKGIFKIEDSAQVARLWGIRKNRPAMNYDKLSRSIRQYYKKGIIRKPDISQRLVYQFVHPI
The conditions noted are these: protein: recombinant; tags: N-terminal GST; dsDNA, one strand shown. In short, it runs like this:
as §1

The next experiment deals with T10, ETV7 (Homo sapiens, UniProt Q9Y603 1-341).
T10 sequence: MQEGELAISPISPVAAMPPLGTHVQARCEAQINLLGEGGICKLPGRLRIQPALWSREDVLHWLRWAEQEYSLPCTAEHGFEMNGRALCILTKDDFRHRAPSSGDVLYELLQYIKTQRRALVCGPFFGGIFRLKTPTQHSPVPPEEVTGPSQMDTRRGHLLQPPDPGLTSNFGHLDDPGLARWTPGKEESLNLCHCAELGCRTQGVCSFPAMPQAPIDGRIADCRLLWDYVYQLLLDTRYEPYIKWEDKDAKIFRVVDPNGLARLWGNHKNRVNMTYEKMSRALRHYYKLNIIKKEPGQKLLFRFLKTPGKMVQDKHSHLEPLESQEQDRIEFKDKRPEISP
Particulars: protein: recombinant; tags: N-terminal GST; dsDNA, one strand shown. In short, it runs like this: as §1

The target in the next experiment is T11, ELF5 (Homo sapiens, UniProt Q9UKW6-2 1-255).
T11 sequence: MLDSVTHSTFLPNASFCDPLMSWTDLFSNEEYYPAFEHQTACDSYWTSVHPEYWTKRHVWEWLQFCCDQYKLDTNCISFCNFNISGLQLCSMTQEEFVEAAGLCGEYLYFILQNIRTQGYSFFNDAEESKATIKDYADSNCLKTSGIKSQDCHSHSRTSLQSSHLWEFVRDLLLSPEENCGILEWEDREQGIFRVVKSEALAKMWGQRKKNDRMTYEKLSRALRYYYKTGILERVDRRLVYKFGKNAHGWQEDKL
Particulars: protein: recombinant; tags: N-terminal GST; dsDNA, one strand shown. In short, it runs like this: as §1

Another experiment has as its target T12, ETV3 (Homo sapiens, UniProt P41162-2 1-143).
T12 sequence: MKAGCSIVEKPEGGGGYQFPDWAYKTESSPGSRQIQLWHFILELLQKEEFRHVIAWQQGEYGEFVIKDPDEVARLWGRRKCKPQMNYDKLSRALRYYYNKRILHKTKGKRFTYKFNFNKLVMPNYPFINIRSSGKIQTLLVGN
Particulars: protein: recombinant; tags: N-terminal GST; dsDNA, one strand shown. In short, it runs like this: as §1

In another experiment the target is ETV6 (Homo sapiens, UniProt P41212 1-452). Particulars: protein: recombinant; tags: N-terminal GST; dsDNA, one strand shown. In outline: as §1
Chain of ETV6 (P41212 whole entry): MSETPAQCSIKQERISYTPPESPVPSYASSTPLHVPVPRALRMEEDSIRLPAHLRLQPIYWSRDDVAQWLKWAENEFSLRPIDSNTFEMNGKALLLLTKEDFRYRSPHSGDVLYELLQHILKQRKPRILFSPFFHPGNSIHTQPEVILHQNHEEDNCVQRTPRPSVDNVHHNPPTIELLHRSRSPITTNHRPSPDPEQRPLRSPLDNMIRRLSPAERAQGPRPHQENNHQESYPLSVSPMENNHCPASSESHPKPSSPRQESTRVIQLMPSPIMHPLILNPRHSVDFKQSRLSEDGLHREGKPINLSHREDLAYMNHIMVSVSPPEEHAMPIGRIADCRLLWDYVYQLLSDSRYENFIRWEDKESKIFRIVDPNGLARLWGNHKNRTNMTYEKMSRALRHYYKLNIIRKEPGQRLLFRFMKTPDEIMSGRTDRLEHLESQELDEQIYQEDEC

Chain of ETV5 (P41161 whole entry): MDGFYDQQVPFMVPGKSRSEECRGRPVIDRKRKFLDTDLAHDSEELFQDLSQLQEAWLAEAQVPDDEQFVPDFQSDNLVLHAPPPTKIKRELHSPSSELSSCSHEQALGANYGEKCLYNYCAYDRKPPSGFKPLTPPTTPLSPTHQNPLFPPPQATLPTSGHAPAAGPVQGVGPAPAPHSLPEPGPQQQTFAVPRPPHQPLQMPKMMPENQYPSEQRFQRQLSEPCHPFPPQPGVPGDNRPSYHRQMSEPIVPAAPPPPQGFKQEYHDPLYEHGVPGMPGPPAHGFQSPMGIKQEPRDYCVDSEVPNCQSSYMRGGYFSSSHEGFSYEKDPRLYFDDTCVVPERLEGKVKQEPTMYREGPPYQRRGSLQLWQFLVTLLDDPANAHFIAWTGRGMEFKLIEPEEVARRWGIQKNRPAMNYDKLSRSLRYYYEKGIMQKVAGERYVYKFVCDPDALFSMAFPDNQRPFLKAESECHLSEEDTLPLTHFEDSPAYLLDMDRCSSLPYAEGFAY
Chain of ETV1 (P50549 whole entry): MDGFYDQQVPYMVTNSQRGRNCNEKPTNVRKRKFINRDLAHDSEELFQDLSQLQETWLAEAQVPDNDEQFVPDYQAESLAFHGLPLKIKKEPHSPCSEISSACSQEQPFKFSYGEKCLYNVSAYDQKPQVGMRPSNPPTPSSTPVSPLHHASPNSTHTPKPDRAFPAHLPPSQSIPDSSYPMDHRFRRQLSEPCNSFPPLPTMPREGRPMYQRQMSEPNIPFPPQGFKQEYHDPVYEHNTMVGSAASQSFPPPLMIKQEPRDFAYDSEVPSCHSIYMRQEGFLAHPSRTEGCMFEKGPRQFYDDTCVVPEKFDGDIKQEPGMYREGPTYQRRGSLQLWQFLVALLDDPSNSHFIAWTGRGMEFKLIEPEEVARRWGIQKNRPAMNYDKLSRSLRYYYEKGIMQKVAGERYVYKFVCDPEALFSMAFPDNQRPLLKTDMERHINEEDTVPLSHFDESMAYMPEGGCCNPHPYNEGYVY
Chain of HSF1 (Q00613 whole entry): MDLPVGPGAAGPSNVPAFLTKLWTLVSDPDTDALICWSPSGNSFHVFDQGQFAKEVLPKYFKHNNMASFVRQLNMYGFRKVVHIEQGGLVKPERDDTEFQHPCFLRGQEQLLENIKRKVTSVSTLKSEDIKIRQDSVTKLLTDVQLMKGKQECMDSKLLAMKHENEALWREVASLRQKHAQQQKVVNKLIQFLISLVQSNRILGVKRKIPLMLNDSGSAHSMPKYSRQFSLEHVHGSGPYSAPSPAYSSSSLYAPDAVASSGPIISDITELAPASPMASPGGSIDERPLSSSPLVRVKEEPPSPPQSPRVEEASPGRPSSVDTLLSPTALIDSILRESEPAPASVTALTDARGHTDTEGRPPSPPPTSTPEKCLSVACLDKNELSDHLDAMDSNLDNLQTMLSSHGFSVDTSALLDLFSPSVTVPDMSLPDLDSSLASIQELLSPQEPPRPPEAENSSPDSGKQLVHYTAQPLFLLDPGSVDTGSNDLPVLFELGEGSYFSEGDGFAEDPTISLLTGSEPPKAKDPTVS

TAAAAT: the binding signal with FEV is 1.14 fold enrichment (6-mer frequency, TF over GST control); in the experiment with ETV5, 1.22 fold enrichment (6-mer frequency, TF over GST control); in the experiment with HSF1, 1.48 fold enrichment (6-mer frequency, TF over GST control); with SPIC, 1.19 fold enrichment (6-mer frequency, TF over GST control); with ELF4, 1.2 fold enrichment (6-mer frequency, TF over GST control); with ELK4, 1.2 fold enrichment (6-mer frequency, TF over GST control). Besides, the binding signal with ETV2 is 1.34 fold enrichment (6-mer frequency, TF over GST control); with ELF3, 1.27 fold enrichment (6-mer frequency, TF over GST control); in the experiment with CRX it was 1.76 fold enrichment (6-mer frequency, TF over GST control); with ETV1, 1.22 fold enrichment (6-mer frequency, TF over GST control); with ERF, 1.22 fold enrichment (6-mer frequency, TF over GST control); in the experiment with ETV3L it was 1.28 fold enrichment (6-mer frequency, TF over GST control). Also, the binding signal was 1.28 fold enrichment (6-mer frequency, TF over GST control) with ETS2; 1.14 fold enrichment (6-mer frequency, TF over GST control) in the experiment with SPDEF; 1.17 fold enrichment (6-mer frequency, TF over GST control) with ETV7; 1.15 fold enrichment (6-mer frequency, TF over GST control) with ELF5; 1.17 fold enrichment (6-mer frequency, TF over GST control) with ETV3; 1.18 fold enrichment (6-mer frequency, TF over GST control) with ETV6.
